In test [1] the target is Death-associated protein kinase 1 (Homo sapiens) (UniProt P53355). As to conditions: at 1 µM.
The target is the same in test [2]. To be noted: at 10 µM.
Test [3] has as its target Death-associated protein kinase 2 (Homo sapiens) (UniProt Q9UIK4). To be noted: at 1 µM.
Test [4] has the same target. To be noted: at 10 µM.
The target in test [5] is T1, Serine/threonine-protein kinase DCLK2 (Homo sapiens) (UniProt Q8N568).
T1 sequence (whole entry): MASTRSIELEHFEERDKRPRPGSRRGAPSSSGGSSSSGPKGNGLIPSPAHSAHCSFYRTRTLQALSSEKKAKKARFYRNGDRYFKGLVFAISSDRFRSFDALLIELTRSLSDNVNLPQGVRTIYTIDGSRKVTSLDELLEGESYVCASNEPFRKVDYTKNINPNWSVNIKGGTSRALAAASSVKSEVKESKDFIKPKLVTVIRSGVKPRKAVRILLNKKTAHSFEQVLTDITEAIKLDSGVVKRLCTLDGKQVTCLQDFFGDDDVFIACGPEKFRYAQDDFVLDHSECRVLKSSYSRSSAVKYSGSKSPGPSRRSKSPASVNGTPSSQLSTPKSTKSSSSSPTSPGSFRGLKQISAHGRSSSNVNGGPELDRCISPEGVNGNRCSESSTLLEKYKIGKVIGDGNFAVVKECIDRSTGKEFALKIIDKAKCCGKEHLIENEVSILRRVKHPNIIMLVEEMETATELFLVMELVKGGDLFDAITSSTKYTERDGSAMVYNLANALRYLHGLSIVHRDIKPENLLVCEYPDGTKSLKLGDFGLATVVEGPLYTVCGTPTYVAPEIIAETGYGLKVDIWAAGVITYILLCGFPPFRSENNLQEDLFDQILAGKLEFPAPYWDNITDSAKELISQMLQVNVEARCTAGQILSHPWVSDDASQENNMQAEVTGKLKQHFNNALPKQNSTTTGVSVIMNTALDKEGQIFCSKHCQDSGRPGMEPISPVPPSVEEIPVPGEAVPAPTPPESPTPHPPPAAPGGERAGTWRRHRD
As to conditions: at 1 µM.

Test [6] addresses T1, Serine/threonine-protein kinase DCLK2 (Homo sapiens). As to conditions: at 10 µM.
For test [7], the target named is T2, Discoidin domain-containing receptor 2 (Homo sapiens) (UniProt Q16832).
T2 sequence (whole entry): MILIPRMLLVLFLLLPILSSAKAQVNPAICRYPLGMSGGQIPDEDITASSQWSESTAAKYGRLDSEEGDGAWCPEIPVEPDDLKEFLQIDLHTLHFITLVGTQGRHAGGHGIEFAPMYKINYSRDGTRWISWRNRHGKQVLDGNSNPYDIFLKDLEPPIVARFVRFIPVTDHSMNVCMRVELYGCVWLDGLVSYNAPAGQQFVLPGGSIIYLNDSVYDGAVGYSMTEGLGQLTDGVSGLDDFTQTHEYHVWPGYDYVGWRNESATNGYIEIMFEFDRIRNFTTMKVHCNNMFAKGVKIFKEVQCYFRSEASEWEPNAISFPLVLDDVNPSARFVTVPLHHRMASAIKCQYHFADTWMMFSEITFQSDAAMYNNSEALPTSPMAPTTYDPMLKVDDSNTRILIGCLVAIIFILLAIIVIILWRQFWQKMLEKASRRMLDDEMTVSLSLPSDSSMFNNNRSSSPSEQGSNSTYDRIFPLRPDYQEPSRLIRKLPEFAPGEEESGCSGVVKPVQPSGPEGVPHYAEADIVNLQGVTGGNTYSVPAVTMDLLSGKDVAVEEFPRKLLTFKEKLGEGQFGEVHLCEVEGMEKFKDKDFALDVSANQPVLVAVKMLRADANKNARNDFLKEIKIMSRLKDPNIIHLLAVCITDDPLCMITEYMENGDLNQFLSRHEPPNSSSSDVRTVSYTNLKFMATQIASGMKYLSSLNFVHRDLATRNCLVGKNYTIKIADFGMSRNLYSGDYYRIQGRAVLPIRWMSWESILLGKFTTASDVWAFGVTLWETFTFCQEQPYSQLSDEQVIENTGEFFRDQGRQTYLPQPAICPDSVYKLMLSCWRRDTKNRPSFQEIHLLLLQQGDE
As to conditions: at 1 µM.

Test [8] has as its target T2, Discoidin domain-containing receptor 2 (Homo sapiens). To be noted: at 10 µM.
The target of test [9] is T3, Myotonin-protein kinase (Homo sapiens) (UniProt Q09013).
T3 sequence (whole entry): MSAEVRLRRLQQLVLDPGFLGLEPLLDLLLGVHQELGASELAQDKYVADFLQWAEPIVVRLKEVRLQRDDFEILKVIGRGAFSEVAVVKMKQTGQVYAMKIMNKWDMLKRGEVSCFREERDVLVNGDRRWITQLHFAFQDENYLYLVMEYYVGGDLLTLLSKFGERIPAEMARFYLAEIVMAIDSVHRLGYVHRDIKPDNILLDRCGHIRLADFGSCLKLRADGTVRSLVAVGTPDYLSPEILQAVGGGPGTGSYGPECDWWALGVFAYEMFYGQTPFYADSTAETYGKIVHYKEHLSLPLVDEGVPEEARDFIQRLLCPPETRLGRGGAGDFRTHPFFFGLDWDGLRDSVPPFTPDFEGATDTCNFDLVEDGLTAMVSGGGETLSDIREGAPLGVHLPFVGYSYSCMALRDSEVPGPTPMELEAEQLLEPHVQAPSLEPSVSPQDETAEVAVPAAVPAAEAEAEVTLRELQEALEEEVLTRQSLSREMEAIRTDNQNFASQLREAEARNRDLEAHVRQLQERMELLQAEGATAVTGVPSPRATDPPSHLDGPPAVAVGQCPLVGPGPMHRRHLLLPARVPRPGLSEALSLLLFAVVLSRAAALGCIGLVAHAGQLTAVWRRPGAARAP
As to conditions: at 1 µM.

Test [10] addresses T3, Myotonin-protein kinase (Homo sapiens). To be noted: at 10 µM.
Test [11] has as its target T4, Serine/threonine-protein kinase 17A (Homo sapiens) (UniProt Q9UEE5).
T4 sequence (whole entry): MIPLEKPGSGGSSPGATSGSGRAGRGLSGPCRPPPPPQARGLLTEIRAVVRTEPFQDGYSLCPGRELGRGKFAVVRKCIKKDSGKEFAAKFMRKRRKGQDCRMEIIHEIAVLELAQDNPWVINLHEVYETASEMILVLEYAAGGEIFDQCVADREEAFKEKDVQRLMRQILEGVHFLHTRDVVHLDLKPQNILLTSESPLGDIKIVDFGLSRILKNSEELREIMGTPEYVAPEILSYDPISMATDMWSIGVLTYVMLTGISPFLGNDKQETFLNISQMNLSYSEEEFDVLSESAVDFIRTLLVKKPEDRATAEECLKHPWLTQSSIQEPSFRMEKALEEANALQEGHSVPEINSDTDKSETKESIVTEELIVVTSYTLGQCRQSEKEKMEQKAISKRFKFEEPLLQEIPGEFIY
As to conditions: at 1 µM.

The target of test [12] is T4, Serine/threonine-protein kinase 17A (Homo sapiens). As to conditions: at 10 µM.
For test [13], the target named is T5, Dual specificity tyrosine-phosphorylation-regulated kinase 2 (Homo sapiens) (UniProt Q92630).
T5 sequence (whole entry): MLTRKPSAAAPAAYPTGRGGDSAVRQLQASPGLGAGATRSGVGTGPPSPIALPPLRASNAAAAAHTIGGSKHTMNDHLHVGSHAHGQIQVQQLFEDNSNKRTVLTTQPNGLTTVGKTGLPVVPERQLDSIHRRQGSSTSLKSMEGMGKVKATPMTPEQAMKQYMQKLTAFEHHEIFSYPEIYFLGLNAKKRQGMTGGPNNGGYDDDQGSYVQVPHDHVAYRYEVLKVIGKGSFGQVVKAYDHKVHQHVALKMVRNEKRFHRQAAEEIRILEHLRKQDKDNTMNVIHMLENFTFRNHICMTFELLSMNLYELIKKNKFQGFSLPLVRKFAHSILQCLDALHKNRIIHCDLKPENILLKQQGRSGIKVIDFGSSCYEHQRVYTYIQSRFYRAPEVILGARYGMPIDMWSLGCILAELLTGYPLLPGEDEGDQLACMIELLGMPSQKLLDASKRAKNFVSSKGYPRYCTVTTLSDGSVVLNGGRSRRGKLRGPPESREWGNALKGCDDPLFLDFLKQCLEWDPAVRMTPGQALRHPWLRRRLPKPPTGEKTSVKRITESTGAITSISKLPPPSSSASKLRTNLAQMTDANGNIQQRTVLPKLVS
To be noted: at 1 µM.

In test [14] the target is T5, Dual specificity tyrosine-phosphorylation-regulated kinase 2 (Homo sapiens). As to conditions: at 10 µM.
In test [15] the target is T6, Ephrin type-A receptor 1 (Homo sapiens) (UniProt P21709).
T6 sequence (whole entry): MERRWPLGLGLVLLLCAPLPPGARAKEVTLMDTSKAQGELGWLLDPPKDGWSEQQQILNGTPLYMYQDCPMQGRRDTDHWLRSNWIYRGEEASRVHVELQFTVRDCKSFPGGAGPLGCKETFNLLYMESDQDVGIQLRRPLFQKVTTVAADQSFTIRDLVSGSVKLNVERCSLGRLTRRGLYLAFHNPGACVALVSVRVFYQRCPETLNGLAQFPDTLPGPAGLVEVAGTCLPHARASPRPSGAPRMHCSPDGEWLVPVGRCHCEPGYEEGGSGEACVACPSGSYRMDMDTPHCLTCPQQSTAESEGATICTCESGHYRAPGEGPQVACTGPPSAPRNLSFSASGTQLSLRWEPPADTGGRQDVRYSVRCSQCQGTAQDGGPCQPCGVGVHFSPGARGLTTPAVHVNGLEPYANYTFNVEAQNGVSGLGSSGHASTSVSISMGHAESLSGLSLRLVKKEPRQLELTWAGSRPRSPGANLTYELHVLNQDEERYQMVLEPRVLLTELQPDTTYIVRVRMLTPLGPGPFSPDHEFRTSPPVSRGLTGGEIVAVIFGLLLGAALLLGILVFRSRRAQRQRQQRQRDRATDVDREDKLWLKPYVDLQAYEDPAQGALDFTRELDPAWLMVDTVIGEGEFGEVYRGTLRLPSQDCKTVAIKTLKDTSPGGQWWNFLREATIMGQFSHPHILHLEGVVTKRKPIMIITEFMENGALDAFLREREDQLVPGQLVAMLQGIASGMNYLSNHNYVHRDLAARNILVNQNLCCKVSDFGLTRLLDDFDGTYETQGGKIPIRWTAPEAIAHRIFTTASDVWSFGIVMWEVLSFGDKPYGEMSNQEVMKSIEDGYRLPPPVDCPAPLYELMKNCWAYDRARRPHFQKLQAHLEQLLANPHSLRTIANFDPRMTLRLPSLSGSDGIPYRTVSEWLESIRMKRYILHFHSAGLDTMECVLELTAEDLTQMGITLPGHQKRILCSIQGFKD
As to conditions: at 1 µM.

For test [16], the target named is T6, Ephrin type-A receptor 1 (Homo sapiens). As to conditions: at 10 µM.
The target in test [17] is Ephrin type-A receptor 2 (Homo sapiens) (UniProt P29317). As to conditions: at 1 µM.
Ephrin type-A receptor 2 (Homo sapiens), sequence (P29317 whole entry): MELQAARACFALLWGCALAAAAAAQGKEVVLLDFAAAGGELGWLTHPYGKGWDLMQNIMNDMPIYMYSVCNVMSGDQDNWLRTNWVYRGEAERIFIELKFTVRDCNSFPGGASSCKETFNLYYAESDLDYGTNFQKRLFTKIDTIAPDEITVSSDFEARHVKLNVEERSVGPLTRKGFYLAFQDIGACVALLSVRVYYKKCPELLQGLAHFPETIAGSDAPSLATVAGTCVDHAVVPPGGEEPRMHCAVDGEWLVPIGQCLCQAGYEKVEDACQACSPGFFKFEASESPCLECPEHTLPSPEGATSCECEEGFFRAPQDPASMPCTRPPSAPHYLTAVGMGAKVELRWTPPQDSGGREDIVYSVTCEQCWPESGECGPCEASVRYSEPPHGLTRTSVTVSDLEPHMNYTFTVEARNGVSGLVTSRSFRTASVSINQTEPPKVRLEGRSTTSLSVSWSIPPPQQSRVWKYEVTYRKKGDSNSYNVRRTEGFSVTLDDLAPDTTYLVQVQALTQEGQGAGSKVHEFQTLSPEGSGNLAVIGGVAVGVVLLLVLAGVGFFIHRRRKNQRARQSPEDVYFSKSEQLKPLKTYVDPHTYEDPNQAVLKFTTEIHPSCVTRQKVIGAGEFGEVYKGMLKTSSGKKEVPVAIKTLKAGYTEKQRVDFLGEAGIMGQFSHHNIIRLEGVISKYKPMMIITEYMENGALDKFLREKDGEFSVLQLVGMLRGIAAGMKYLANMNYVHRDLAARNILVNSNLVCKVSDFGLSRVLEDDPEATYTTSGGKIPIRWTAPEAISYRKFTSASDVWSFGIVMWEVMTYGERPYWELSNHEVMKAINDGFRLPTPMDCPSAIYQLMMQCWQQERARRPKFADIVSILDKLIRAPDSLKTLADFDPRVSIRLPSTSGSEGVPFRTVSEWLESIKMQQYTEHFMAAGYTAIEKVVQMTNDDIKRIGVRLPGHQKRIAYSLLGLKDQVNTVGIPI
Test [18] has the same target. To be noted: at 10 µM.
For test [19], the target named is T7, Ephrin type-A receptor 3 (Homo sapiens) (UniProt P29320).
T7 sequence (whole entry): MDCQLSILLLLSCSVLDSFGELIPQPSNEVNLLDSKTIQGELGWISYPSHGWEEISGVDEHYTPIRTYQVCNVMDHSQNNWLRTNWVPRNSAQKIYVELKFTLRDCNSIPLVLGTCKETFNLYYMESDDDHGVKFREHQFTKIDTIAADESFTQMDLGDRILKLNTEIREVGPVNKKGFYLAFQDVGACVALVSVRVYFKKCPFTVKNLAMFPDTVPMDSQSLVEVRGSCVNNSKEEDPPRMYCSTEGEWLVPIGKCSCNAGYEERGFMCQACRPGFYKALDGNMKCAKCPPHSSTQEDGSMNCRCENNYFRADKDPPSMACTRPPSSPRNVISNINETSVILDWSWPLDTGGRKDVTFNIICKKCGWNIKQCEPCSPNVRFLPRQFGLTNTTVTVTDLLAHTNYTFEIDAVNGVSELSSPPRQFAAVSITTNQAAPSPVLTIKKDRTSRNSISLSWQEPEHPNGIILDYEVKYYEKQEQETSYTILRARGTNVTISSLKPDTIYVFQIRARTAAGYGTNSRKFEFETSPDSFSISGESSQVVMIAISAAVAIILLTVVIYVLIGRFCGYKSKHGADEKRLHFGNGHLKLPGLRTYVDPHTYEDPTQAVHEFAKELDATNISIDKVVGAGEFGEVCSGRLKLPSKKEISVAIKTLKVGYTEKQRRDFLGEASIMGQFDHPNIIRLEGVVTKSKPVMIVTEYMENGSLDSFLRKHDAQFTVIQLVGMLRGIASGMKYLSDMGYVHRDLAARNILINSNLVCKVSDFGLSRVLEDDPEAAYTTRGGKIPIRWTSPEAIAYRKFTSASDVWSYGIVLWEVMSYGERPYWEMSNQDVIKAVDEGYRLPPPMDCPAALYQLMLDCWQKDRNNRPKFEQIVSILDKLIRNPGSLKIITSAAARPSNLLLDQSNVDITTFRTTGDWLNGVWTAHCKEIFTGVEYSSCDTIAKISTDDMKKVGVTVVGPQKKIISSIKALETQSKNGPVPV
As to conditions: at 1 µM.

The structures appear in SMILES notation.

Death-associated protein kinase 1 (Homo sapiens), sequence (P53355 whole entry, looked up): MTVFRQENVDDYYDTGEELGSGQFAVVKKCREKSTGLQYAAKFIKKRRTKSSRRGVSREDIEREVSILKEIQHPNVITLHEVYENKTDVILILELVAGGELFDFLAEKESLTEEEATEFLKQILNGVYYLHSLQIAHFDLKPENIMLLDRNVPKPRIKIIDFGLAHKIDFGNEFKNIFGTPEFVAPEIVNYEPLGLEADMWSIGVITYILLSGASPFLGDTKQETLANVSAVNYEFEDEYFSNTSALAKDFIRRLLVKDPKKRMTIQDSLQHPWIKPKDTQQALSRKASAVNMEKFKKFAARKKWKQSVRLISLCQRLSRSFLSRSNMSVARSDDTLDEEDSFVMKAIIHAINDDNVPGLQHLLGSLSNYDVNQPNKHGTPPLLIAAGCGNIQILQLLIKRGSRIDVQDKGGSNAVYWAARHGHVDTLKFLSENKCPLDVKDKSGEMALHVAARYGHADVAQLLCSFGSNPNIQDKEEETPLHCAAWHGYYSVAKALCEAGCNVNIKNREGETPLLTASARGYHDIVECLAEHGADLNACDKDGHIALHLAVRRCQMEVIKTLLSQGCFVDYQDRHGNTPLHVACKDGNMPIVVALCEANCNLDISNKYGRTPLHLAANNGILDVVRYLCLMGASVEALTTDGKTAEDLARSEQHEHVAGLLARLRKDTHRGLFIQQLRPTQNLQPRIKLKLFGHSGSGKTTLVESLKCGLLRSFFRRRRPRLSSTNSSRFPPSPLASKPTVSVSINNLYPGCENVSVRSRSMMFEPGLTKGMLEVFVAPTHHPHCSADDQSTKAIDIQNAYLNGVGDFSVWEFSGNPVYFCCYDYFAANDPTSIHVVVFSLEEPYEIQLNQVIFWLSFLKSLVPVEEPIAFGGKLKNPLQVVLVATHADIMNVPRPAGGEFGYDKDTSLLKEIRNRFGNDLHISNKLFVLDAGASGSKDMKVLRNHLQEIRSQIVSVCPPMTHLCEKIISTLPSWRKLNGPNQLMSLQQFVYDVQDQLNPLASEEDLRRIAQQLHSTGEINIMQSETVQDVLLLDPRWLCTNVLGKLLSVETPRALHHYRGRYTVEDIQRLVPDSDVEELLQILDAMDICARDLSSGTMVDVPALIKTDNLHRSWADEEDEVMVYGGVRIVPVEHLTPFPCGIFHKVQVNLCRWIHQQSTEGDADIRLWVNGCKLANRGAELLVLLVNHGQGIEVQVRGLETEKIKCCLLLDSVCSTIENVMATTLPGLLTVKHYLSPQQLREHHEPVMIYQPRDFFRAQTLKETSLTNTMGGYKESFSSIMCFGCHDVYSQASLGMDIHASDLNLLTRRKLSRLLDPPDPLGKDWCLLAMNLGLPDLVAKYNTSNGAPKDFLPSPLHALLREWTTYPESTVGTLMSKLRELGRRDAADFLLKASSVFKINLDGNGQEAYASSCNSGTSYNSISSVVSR
Death-associated protein kinase 2 (Homo sapiens), sequence (Q9UIK4 whole entry, looked up): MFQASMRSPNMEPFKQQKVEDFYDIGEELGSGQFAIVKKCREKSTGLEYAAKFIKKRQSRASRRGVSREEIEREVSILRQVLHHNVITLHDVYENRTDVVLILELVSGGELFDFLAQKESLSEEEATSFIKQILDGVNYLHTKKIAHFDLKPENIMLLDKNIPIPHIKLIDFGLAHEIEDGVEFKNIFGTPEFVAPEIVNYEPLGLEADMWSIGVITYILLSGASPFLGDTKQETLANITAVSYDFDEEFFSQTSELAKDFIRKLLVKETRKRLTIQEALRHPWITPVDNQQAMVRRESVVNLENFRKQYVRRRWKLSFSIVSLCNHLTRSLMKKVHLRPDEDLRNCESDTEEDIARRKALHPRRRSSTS

On to `COC(=O)[C@@]1(O)C[C@H]2O[C@]1(C)n1c3ccccc3c3c4c(c5c6ccccc6n2c5c31)C(=O)NC4`, for which the residual activity is 48% in test [1]; 10% in test [2]; 12% in test [3]; -3% in test [4]; 75% in [5]; 41% in test [6]. In addition, the residual activity is 56% in [7]; 17% in test [8]; 116% in test [9]; 65% in [10]; 0% in test [11]; 1% in test [12]. In addition, the residual activity in [13] was 2%; in [14], -4%; in test [15] it was 3%; in test [16] it was 0%; in test [17], 44%; in [18], 8%. Also, the residual activity in test [19] was 42%.

As usually defined, the residual activity is the signal under treatment as a percentage of the control signal.
